Screening data (PubChem)
TROY NFkB inh – inhibitors of TROY-driven NF-kB signaling, primary screen, Q293 LMP1-TROYcd cells, NF-kB luciferase, uHTS. Q293 LMP1-TROYcd NF-kB luciferase reporter, 4 h. AID 1347056, 2019. actives 0.98% (n = 360,000). inhibition, % at 10 µM;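 active = compounds whose plate-normalised and pattern-corrected inhibition of the luciferase reporter signal at the single screening dose is 50% or more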
CF NFkB inh – inhibitors of PAF-induced NF-kB signaling, primary screen, cell-based, GFP fluorescence, uHTS; KKLEB NF-kB-GFP reporter, GFP fluorescence overnight; actives 0.86% (n = 360,000); inhibition, % at 5 µM;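 active = at least 50% inhibition at 5 µM, scaled per plate between neutral and stimulator controls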;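 note: PAF is a Pseudomonas aeruginosa culture filtrate used as stimulus; plate controls were PAF-stimulated DMSO wells for no effect and unstimulated DMSO wells for full effect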
KKLEB cytotox – cytotoxicity in KKLEB CF airway cells, primary screen, cytotoxicity control for CF NF-kB inhibitor project, cell-based, uHTS, fluorescence assay plates. KKLEB CF airway cells viability, ATPlite luminescence, overnight; hits give low values; cells stimulated with P. aeruginosa culture filtrate. activity change (cytotoxicity), % at 5 µM. actives 0.36% (n = 360,000). AID 602141, 2011;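 active = corrected activity change at or below -50% at 5 µM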
Peg3 prom inh – Peg3 promoter-driven luciferase inhibitors, primary screen, cell-based, HeLa, luciferase luminescence | inhibition, % at 20 µM | AID 588405, 2011 | actives 1.7% (n = 360,000) | HeLa PEG-Prom luciferase reporter, overnight;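 active = inhibition of at least 50% at 20 µM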
HIF-2a block – HIF-2a reporter inhibitors, primary screen, luminescence, 786-0 RCC cells; 786-0 RCC cells HIF-2a reporter, luciferase luminescence, overnight; inhibition, % at 18.8 µM; actives 0.72% (n = 360,000); AID 624352, 2012;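 active = inhibition of the luminescence signal of 40% or more relative to plate controls, in a single-dose primary screen at 18.75 µM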
TWEAK Fn14 block – inhibitors of TWEAK-Fn14 signaling, primary screen, luciferase reporter cells, uHTS; TWEAK-stimulated Fn14 reporter cells, luciferase luminescence, 8 h; inhibition, % at 10 µM; actives 2% (n = 360,000); AID 1159606, 2016; in the data active = inhibition above about 50%
An asterisk follows results filed as active; . = no result given. Shown are actives, neighbours in structure and some others; about 4% of the full set was active somewhere.

SMILES | TROY NFkB inh | CF NFkB inh | KKLEB cytotox | Peg3 prom inh | HIF-2a block | TWEAK Fn14 block
Cc1c(C(=O)N(C)C)sc2nc(-c3ccccn3)[nH]c(=O)c12 | -33 | 4 | -4 | -42 | -65 | 9
CCCCCCCCCCOC(=O)Cn1c(COc2ccccc2C)[n+](C)c2ccccc21 | 52* | 60* | -42 | 107* | 2 | 92*
Oc1cccc(Nc2nc(O)c(/C=C3\C=Nc4ccccc43)s2)c1 | -41 | -2 | 5 | -186 | -256 | 15
COc1cc(OC)cc(C(=O)OCC(=O)c2cc(C)n(CC3CCCO3)c2C)c1 (configuration not stated) | -9 | -9 | -18 | -128 | -37 | -5
COc1cc(C(CCN2CCCC(C)C2)c2c(OC)cc(OC)c3c(-c4ccccc4)cc(=O)oc23)cc(OC)c1OC (configuration not stated) | -4 | 3 | -6 | 87* | 13 | -27
CC1(C)CC[C@]2(C(=O)O)CC[C@]3(CO)C(=CCC4[C@@]5(C)C[C@H](O)[C@H](O)[C@@](C)(C(=O)O)C5CC[C@]43C)[C@@H]2C1 (some centres not stated) | 7 | 1 | 1 | -19 | 9 | 2
O=c1c(O)c(-c2ccc(O)cc2)oc2cc(O)cc(O)c12 | -21 | 34 | 7 | -209 | -121 | 35
Cc1ccc(SCc2cc(=O)[nH]c(Nc3nc(C)c4ccc(C)cc4n3)n2)cc1 | -13 | 5 | -16 | 13 | 19 | -2
N#CCCN(C(=O)Nc1ccc(Cl)cc1)c1ccccc1 | -19 | -5 | 6 | -5 | 10 | 86*
O=c1c2ccccc2nc(-c2ccco2)n1CCc1ccc(O)cc1 | 33 | -17 | 6 | 43 | 21 | 64*
CC(Nc1nc(N2CCCCC2)nc2ccccc12)c1ccccc1 (configuration not stated) | 4 | 29 | -39 | 68* | 25 | -42
NC(=S)N/N=C1\CC(c2ccc3c(c2)OCCCO3)Oc2ccc(F)cc21 (configuration not stated) | 24 | 10 | -4 | -1 | -49 | 17
NC(=O)N/N=C/c1ccc(N2CCOCC2)s1 | 18 | -18 | 9 | 52* | 0 | -4
CCN(CC)S(=O)(=O)c1ccc(OC(C)C)c(NC(=O)c2c3c(nc4ccccc24)CCN(Cc2ccccc2)C3)c1 | 7 | 20 | -28 | 55* | 15 | 26
Cc1ccc(C(=O)Nc2ccccc2C(=O)O)cc1S(=O)(=O)Nc1ccc(Br)cc1 | 51* | -16 | -9 | 3 | 4 | 6
CCN(CC)c1ccc(S(=O)(=O)Nc2cc(Cl)ccc2Cl)cc1NC(=S)NC(=O)C1CCCC1 | 23 | 20 | 6 | 26 | 13 | 42
Cc1ccc2c(c1)CCCN2S(=O)(=O)c1cccc(C(=O)Nc2ccccc2C(=O)O)c1 | 55* | 11 | -10 | 18 | -11 | 10
CCOc1ccc(N2C(=O)CSC2=S)cc1 | 23 | 13 | 0 | 12 | 31 | 33
Cc1cccc(C)c1N1CCN(C(c2cc3ccccc3o2)c2nnnn2C(C)(C)C)CC1 (configuration not stated) | 27 | . | . | . | -25 | 53*
COc1ccc(-c2csc(N3C(=N)SCC3=O)n2)cc1 | 38 | -2 | -6 | -192 | -164 | 65*
Cc1cc(C)nc(Nc2nc(-c3ccccc3)cs2)n1 | 39 | 5 | -45 | -159 | -79 | 63*
Cc1ccc(Cn2nc(C)c(NC(=O)CSc3nc4c(c(C(F)(F)F)n3)CCc3ccccc3-4)c2C)cc1 | -3 | 13 | 6 | 50* | 13 | 11
CCOc1cccc2cc(C(=O)N3CC(C)OC(C)C3)c(=O)oc12 (configuration not stated) | -7 | 3 | -12 | 53* | 21 | -22
O=C(NCc1cccc2ccccc12)Nc1ccccc1 | -38 | 4 | -2 | -65 | -80 | -12
C[C@@H](NC(=O)c1ncn2c1c(=O)[nH]c1ccc(Br)cc12)c1ccccc1 | -4 | -11 | 8 | 79* | 7 | 1
SMILES | TROY NFkB inh | CF NFkB inh | KKLEB cytotox | Peg3 prom inh | HIF-2a block | TWEAK Fn14 block
CCC(=O)Nc1cccc(C(=O)/C=C/c2ccc(F)cc2)c1 | 19 | 47 | 0 | 100* | 27 | 72*
CC(C)Nc1nc(NC(C)C)nc(Oc2ccc(=O)n(C)n2)n1 | -27 | -2 | -10 | -9 | -5 | 4
CC(C)=CCc1cc(-c2oc3cc(O)cc(O)c3c(=O)c2O)ccc1O | 24 | 35 | 15 | -118 | -61 | 49
Cc1cccc(NC(=O)COc2cccc3c2CCN(C)C3=O)c1C | 0 | -14 | -6 | 12 | 10 | 8
Fc1cccc(F)c1-c1nc2c(s1)CCc1onc(-c3ccc(Br)cc3)c1-2 | -7 | 13 | 3 | -34 | -14 | 6
CCOC(=O)N1CCC(NC(=O)c2ccc3c(c2)N=C(CC)c2cc(C)ccc2S3)CC1 | 23 | 17 | 7 | 34 | 19 | 17
CNc1nc(Cl)c(SC)c(NC2CCCCC2)n1 | -1 | 17 | -19 | 18 | 28 | 9
Cc1csc(NC(=O)CSc2nnc(-c3ccc(S(=O)(=O)N4CCCC4)cc3)o2)n1 | 3 | 1 | 7 | 15 | -9 | 4
CC(=O)Nc1ccc(S(=O)(=O)NCCC(=O)OCc2nnc(-c3ccccc3)o2)cc1 | 17 | 11 | 0 | -7 | -14 | -4
COc1ccc(C(CC(=O)N2CCOCC2)C(C)C)cc1 (configuration not stated) | 0 | 5 | -6 | -2 | 9 | 80*
Clc1ccc(Cn2cc(/C=N/n3cnnc3)c3ccccc32)c(Cl)c1 | 46 | 23 | -12 | 44 | 24 | 54*
C[C@@H]1CN([C@H](C)CO)C(=O)c2c(c3ccccc3n2C)-c2ccccc2CO[C@H]1CN(C)Cc1ccc(-c2ccccc2)cc1 | 20 | 4 | 0 | 83* | -15 | 44
Cc1c(/C=N/NC(=O)c2cc(C(C)(C)C)[nH]n2)c2ccccc2n1C | -27 | -4 | -2 | 1 | 20 | 0
O=C(NCCO)c1cc2ccccc2c(=O)s1 | -18 | 12 | -5 | 12 | -5 | 5
CCC(C(=O)Nc1ccc(S(=O)(=O)N(C)C2CCN(C)CC2)cc1)c1ccccc1 (configuration not stated) | 4 | 12 | 9 | 8 | 10 | 1
CCOC(=O)C(CC)/C(C)=N\NC(=O)c1ccccc1O (configuration not stated) | -51 | -11 | -12 | 54* | -62 | 2
CN(C)C(=O)CCc1ccc2c3c([nH]c2c1)[C@]1(CCC2CCCC2)[C@@H](C(=O)N2CCOCC2)C[C@H](CC(=O)NCc2cccc(C(F)(F)F)c2)C(=O)N1CC3 | 29 | -17 | 10 | 29 | 0 | 4
O=C(NCc1ccccn1)c1cccc(S(=O)(=O)Nc2ccc(F)cc2)c1 | -35 | 2 | -10 | 12 | 24 | 4
COc1cccc(C(=O)N(C)CC(=O)Nc2ccc(F)c(F)c2F)c1 | 9 | 2 | 1 | 17 | -12 | -27
CSc1ccccc1OCc1cc(C(=O)NCCC2CCCCO2)no1 (configuration not stated) | -33 | -12 | 16 | -91 | -166 | -20
C=C(C(=O)c1ccccc1)C(C)CC(=O)c1ccccc1 (configuration not stated) | -19 | 14 | -26 | 72* | 26 | 63*
